Measurements: PubChem BioAssay AID624115 (Johns Hopkins Ion Channel Center, 2012)
The campaign covered roughly 4,000 compounds. About 350 (8.8%) were called active.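 The calls were made as follows: active = calcium fluorescence ratio at least three times the spread of buffer wells, meaning a non-specific response in parental cells; inactive = the rest.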 These entries were drawn from the full list.

test: nonspecific Ca2+ signal without MrgX1 expression – cell-based, Fluo-4 calcium flux, duplicate, agonist mode, counter-screen for MrgX1 agonist project, primary screen (AID 624115); details: parental HEK293, Fluo-4 calcium fluorescence (FDSS), at 10 µM; stronger effect = higher value

SMILES | fluorescence ratio F(max-min)/F0
COc1ccc(C2SCCN2S(=O)(=O)c2ccccc2)cc1OC (centres undefined) | inactive
Cc1ccc(NC2(C#N)C(=O)Nc3ccccc32)cc1 (centres undefined) | inactive
O=C(Oc1ccc(C(=S)N2CCOCC2)cc1)c1ccc(F)cc1 | inactive
CCOc1ccc(NC(=O)CCNC(=O)c2ccc(Br)cc2)cc1 | inactive
Clc1ccc(-c2nc3ccccn3c2CN2CCSCC2)cc1 | inactive
O=C(Nc1nc2c(F)cc(F)cc2s1)C1COc2ccccc2O1 (centres undefined) | inactive
CCOC(=O)CNC(=O)CSc1nc2cccnc2n1CC | inactive
S=C(NCc1ccc(Cl)cc1)NC12CC3CC(CC(C3)C1)C2 | inactive
O=C(Nc1ccccc1N1CCOCC1)c1csc2c1CCCC2 | inactive
CCOCc1nnc(NC(=O)CCC2CCCCC2)s1 | inactive
Cc1ccc(-n2cnc3ncnc(-c4ccccc4)c32)cc1 | inactive
Cc1[nH][nH]c(=O)c1C(c1ccc(-c2ccc(Cl)cc2)o1)c1c(C)[nH][nH]c1=O | 48.2 (active)
Cc1ccc(Cc2cnc(N)s2)o1 | inactive
O=C(c1ccc(OC2CCN(C(=O)c3cccnc3)CC2)cc1)N1CCCCCC1 | inactive
COCc1nnc(NC(=O)c2ccc3c(c2)OCO3)s1 | inactive
O=C(Cn1c(-c2cncs2)nc2ccccc21)NC1CCCC1 | inactive
CN(c1cccc(NC(=O)Nc2ccc(Cl)cc2)c1)S(C)(=O)=O | inactive
O=C1CCCN1CCCNC(=S)Nc1ccc(F)c(Cl)c1 | inactive
CCOC(=O)c1c(NC(=O)CNC2CCCc3ccccc32)sc(C(N)=O)c1C (centres undefined) | inactive
CCCCCCCCCCOC(=O)Cn1c(COc2cccc(OC)c2)[n+](C)c2ccccc21 | inactive
Cc1onc(-c2ccccc2)c1C(=O)NNC(=S)NC(=O)c1ccc(F)cc1 | 123 (active)
Cc1ccc(C(C(=O)NC2CCCCC2)N(C(=O)c2csnn2)C2CC2)o1 (centres undefined) | inactive
O=C(CN1CCN(c2ccc(Cl)cc2)CC1)N1CCCC1 | inactive
CCNC(=O)c1c(O)c2cccc3c2n(c1=O)CC3 | inactive
CCN(CC)CC(=O)Nc1nn(-c2ccccc2)nc1C(N)=O | inactive
CCOc1ccc(C2=CC(c3ccccc3)n3ncnc3N2)cc1 (centres undefined) | inactive

SMILES | fluorescence ratio F(max-min)/F0
CCOC(=O)Nc1ccc2c(c1)N(C(=O)CCN1CCN(CCO)CC1)c1ccccc1CC2 | inactive
OCCn1c(-c2ccccc2)csc1=Nc1ccccc1 | inactive
CCSc1nsc(NC(=O)Nc2cccc(C(C)=O)c2)n1 | inactive
Cc1ccc(-n2[nH]c(C)c(/C=N/N3C(=O)c4cccc5cccc(c45)C3=O)c2=O)cc1 | 110 (active)
Cc1occc1C(=O)Nc1nnc(-c2ccncc2)s1 | inactive
Cc1ccc2c(C)c(C(=O)N(C)CCC3CCCCO3)oc2c1C (centres undefined) | inactive
COC(=O)Cn1c(O)c(N=NC(=O)OC)c2ccccc21 | inactive
O=C(COC(=O)C1CCN(S(=O)(=O)c2ccc3c(c2)OCCO3)CC1)Nc1ccccc1OC(F)F | inactive
CCOC(=O)c1cn(Cc2cccc(C)c2)nn1 | inactive
Cc1cc2oc3ccc(NCCC4CCCN4C)cc3c(=O)c2cc1C (centres undefined) | 95.1 (active)
CCOc1cc(-c2conc2N)cc(OCC)c1OCC | inactive
O=C(O)CSC(NC(=O)c1cccnc1)(C(F)(F)F)C(F)(F)F | inactive
CN1C(CC(=O)Nc2ccc(Br)cc2)c2ccccc2CC1(C)C (centres undefined) | inactive
CCOC(=O)c1c(NC(=O)CSc2cn(CC)c3ccccc23)sc2c1CCC2 | inactive
CCN(CC)c1ccc(C2C3CCCCC3(O)CCN2CC(=O)Nc2ccccc2)cc1 (centres undefined) | inactive
CCCc1[nH]nc2c1C(c1ccc(Br)s1)C(C#N)=C(N)O2 (centres undefined) | inactive
CC(=O)N1c2ccc(S(=O)(=O)N3CCCC(C(=O)Nc4cccc(Cl)c4)C3)cc2CC1C (centres undefined) | inactive
COc1cc(C2/C(=C(\O)c3ccc4c(c3)CC(C)O4)C(=O)C(=O)N2Cc2ccco2)ccc1O (centres undefined) | inactive
CCCCOC(=O)CNc1nnc(SCC(=O)OCC)[nH]c1=O | inactive
O=C(c1ccc(O)cc1)c1ccc(C(=O)O)c(C(=O)O)c1 | inactive
Cc1cccc(Cn2cnc3c(N)c(C)c(C)cc32)c1 | inactive
CCc1ccc(N(CC(=O)Nc2sc3c(c2C(=O)OC)CCCC3)S(C)(=O)=O)cc1 | inactive
Cc1nn(-c2ccccc2)c(C)c1NC(=O)COc1ccc(Cl)cc1Cl | inactive
Cc1nn(-c2ccccc2)c2c1C(c1ccc(F)cc1)C(C#N)=C(N)O2 (centres undefined) | inactive
CCCCCCCCCCOC(=O)Cn1c(COc2ccc(C)cc2)[n+](C)c2ccccc21 | inactive
CCC(C)c1ccccc1N1CC(C(=O)N2CCN(S(=O)(=O)c3ccc(F)cc3)CC2)CC1=O (centres undefined) | inactive

SMILES | fluorescence ratio F(max-min)/F0
COc1cccc(-c2cnc(OC(C)(C)C)nc2OC(C)(C)C)c1 | inactive
Cc1ccc(CS(=O)(=O)c2ncc(Cl)c(C(=O)Nc3nnc(C)s3)n2)cc1 | inactive
O=C(CCN1CCc2ccccc2C(O)(c2ccccc2)C1)c1ccc2c(c1)OCCO2 (centres undefined) | inactive
Cc1cc(Nc2cc(N3CCN(C)CC3)nc(Sc3ccc(NC(=O)C4CC4)cc3)n2)n[nH]1 | inactive
Cc1ccc2nc(-c3ccc(NC(=O)CN(C)S(=O)(=O)c4ccccc4)cc3)sc2c1 | inactive
FC(F)Oc1ccc(NC(=S)NCc2ccco2)cc1Cl | inactive
Cc1nc(N2CCN(c3ccccn3)CC2)c2c(C)c(C(=O)Nc3ccc(F)c(Cl)c3)sc2n1 | inactive
O=C(Nc1cccc(Cl)c1)c1cncn1-c1ccc(F)cc1 | inactive
COc1cccc(CCNC(=O)COc2cccc3c2OC(C)(C)C3)c1 | inactive
COc1ccc(OC)c(C(=O)c2ccc(Cl)cc2)c1 | inactive
COCCNC(=O)Nc1ccc2nc(-c3ccco3)c(-c3ccco3)nc2c1 | 49.8 (active)
Cc1cc2ncn(CCCCOc3ccccc3)c2cc1C | inactive
Cc1cccc(NC(=O)C(C)N2C(=O)C3C4CC(C(Br)C4Br)C3C2=O)c1 (centres undefined) | 94.8 (active)
O=C1CCCc2c1nc(-c1cccc(Cl)c1)n2O | inactive
Cc1ccc2nc(Nc3ccccc3)cc(C)c2c1 | inactive
CC1(C(=O)O)CCC(C(=O)Nc2ccc(Cl)c(Cl)c2)C1(C)C (centres undefined) | 47.3 (active)
Cc1nn(C(=O)c2ccoc2C)c(N)c1-c1ccccc1 | inactive
FC(F)(F)c1cc(-c2cccs2)nc(NCc2ccco2)n1 | inactive
CC(Oc1ccc2ccccc2c1)C(=O)NNC(=S)NC(=O)c1ccco1 (centres undefined) | inactive
O=C(Nc1ccc(Cl)cc1)Nc1ccc(Oc2cccnc2)nc1 | inactive
N=C(N)SCc1cccc2ccccc12 | inactive
Clc1ccc(C=NC23CN4CN(CN(C4)C2)C3)cc1 | inactive
CC1CCCCN1S(=O)(=O)c1ccc(C(=O)Nc2nnc(-c3cccs3)o2)cc1 (centres undefined) | inactive
CC(C)(C)n1c(=O)[nH]c2c(c1=O)CCC2 | inactive
CC(=O)Nc1ccc(OC(=O)COc2ccc(Br)cc2)cc1 | inactive
N#CC1=C(N)Oc2c(sc3ccccc23)C1c1ccco1 (centres undefined) | inactive

SMILES | fluorescence ratio F(max-min)/F0
O=C1Cc2ccccc2Sc2ccc(Cl)cc21 | inactive
O=C(COC(=O)c1ccc(NS(=O)(=O)c2cccs2)cc1O)Nc1ccc(F)cc1 | inactive
COc1cc2c(cc1O)C(SC)=NC(C)(C)C2 | inactive
CCc1cc(=O)oc2cc(C)cc(OCC(=O)N3CCC[C@@H]3C(=O)O)c12 | inactive
COc1ccc(NC(=O)c2cc(-c3ccc(C)o3)nc3ccccc23)cc1 | inactive
Cc1cccc(NC(=O)COc2ccccc2C)n1 | inactive
CC(C)NC(=S)Nc1cccc2cnccc12 | inactive
Cc1ccc(-c2nn(C(C)(C)C)c3ncnc(N)c23)cc1 | inactive
COc1ccc(OC)c(Nc2nc3ccccc3n3cnnc23)c1 | inactive
COc1cccc(CNC(=O)C2CCN(S(=O)(=O)c3cccc4cccnc34)CC2)c1 | inactive
CCc1ccc2nc3sc(C(=O)Nc4nnc(CC)s4)c(N)c3cc2c1 | 47 (active)
COc1ccc(S(=O)(=O)N2CCOCC2)c(C)c1C | inactive
COc1cc(C)c(C)cc1S(=O)(=O)N1CCCc2ccccc21 | inactive
COc1ccc(C(=O)CSc2n[nH]c(N)n2)cc1 | inactive
COC(=O)Cc1cc(=O)n(-c2nc3ccccc3s2)[nH]1 | inactive
CCOC(=O)Cc1csc(SCc2cc(=O)oc3cc(O)ccc23)n1 | inactive
COc1ccc(C(=O)NNC(=S)NC(=O)c2ccccc2)cc1 | 130 (active)
CC(C)CC(=O)N/C(N)=N/c1nc2ccccc2s1 | inactive
O=C(CSc1nncn1-c1cccnc1)N1CCOCC1 | inactive
CC(=O)OC(C)C[N+](C)(C)C (centres undefined) | 98.8 (active)
COc1ccc(C(=O)NC(=S)NNC(=O)c2c(-c3ccccc3)noc2C)cc1 | 108 (active)
O=S(=O)(c1ccc2ccccc2c1)N1CCN(S(=O)(=O)N2CCOCC2)CC1 | inactive
Cc1cccc(-n2c(Cc3cc(=O)[nH]c(=O)[nH]3)nnc2SC(C)C)c1 | inactive
COC(=O)c1ccc(C2C3=C(Nc4nnnn42)c2ccccc2OC3)cc1 (centres undefined) | inactive
CCOC(=O)N1CCN(C(=O)COCc2cc(-c3ccc4c(c3)OCO4)on2)CC1 | inactive
COc1ccc(C(=O)NC(=S)NC2CCCCC2)cc1 | inactive
